Among the data in PubChem BioAssay (EPA / NIEHS) are outcome and AC50 values, retold here.

Results filed as inconclusive are left out. Active and inactive are the calls of the source. The calls were made as follows, unless noted: active = hit-call score of the fitted dose curve at least 0.9, where 1 is the maximum; inactive = score below 0.9.

The nature of experiment [1]: BSK_SAg_PBMCCytotoxicity: PBMC Cytotoxicity Assessment in the BioMAP Diversity Plus: SAg Assay (AID 2283093).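 Also: PBMC viability measured as Alamar Blue reduction fluorescence at 546/580 nm; fitted both ways against DMSO so a hit may be loss or gain of signal.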 The conditions noted are these: primary human HUVEC with PBMC. In a few lines:
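Human umbilical vein endothelial cells co-cultured with PBMC; PBMC (75,000/well) pre-treated with compound 1 h, then activated with SEB and TSST-1 (20 ng/mL final each) for 90 h. Alamar Blue added 6 h, fluorescence 546/580 nm; bidirectional fit versus DMSO.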

Read-out in experiment [2]: Interleukin-8 (IL8), CXCL8 (gene 3576)
The experiment is described as follows: BSK_SAg_IL8: BioMAP Diversity Plus: SAg Assay for Interleukin-8 (IL8) Biomarker Activity (AID 2283094). As to conditions: primary human HUVEC with PBMC; actives raise or lower the signal. In a few lines: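 ELISA read-out of IL-8 in a primary human vascular co-culture (umbilical vein endothelium plus PBMC), taken 24 h after compound addition. Values derive from bidirectional fits against DMSO negative controls.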

A short description of experiment [3]: BSK_SAg_Proliferation: Cell Proliferation Assessment in the BioMAP Diversity Plus: SAg Assay (AID 2283095).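 Also: relative cell number as total protein by SRB absorbance in sub-confluent culture.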 The conditions noted are these: primary human HUVEC with PBMC. In a few lines: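 Cells (endothelium plus PBMC, human primary) were dosed with chemical, cultured 96 h, fixed in 10% TCA and stained with 0.1% SRB. Absorbance at 560 nm gave relative protein, fitted bidirectionally relative to DMSO.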

Experiment [4] can be described thus: BSK_SAg_SRB: Viability Assessment in the BioMAP Diversity Plus: SAg Assay (AID 2283096).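 Also: cells read one day after compound addition; hits may be either gain or loss of signal compared with DMSO.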 The conditions noted are these: primary human HUVEC with PBMC. In a few lines:
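Endothelial/PBMC primary human co-culture; compound 24 h; fix 10% TCA, stain 0.1% SRB, A560; protein content as cytotoxicity proxy; bidirectional curve fit, DMSO = baseline.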

The target of experiment [5] is human CYP2C9, CYP2C9 (gene 1559) (UniProt P11712). The experiment is described as follows: NVS_ADME_hCYP2C9: NovaScreen (NVS) CYP450-related Enzyme Activity (ADME) Assay for human CYP2C9 (AID 2283108; active = hit-call score of the fitted dose curve at least 0.9, where 1 is the maximum). In outline:
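Cell-free assay of recombinant human CYP2C9 produced in Sf9 cells, with enzyme activity read by fluorescence intensity 0.75 h after compound addition. Loss of signal versus an acetonitrile negative control indicates inhibition. Primary screen used 10 uM in duplicate; actives were retested in concentration series.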

Experiment [6] deals with Cytochrome P450 2C19 (Homo sapiens) (UniProt P33261). The experiment is described as follows: NVS_ADME_hCYP2C19: NovaScreen (NVS) CYP450-related Enzyme Activity (ADME) Assay for human CYP2C19 (AID 2283113; active = hit-call score of the fitted dose curve at least 0.9, where 1 is the maximum;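 also: potency for inhibition seen as loss of fluorescent signal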). In outline:
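Compounds first screened in duplicate at 10 uM, then confirmed in concentration series. Insect-cell-expressed human CYP2C19 turned over a fluorogenic substrate, and fluorescence was read after 1 h. Inhibition taken as signal loss relative to acetonitrile.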

Experiment [7] has as its target human CYP1A1, CYP1A1 (gene 1543) (UniProt P04798). The experiment is described as follows: NVS_ADME_hCYP1A1: NovaScreen (NVS) CYP450-related Enzyme Activity (ADME) Assay for human CYP1A1 (AID 2283100; active = hit-call score of the fitted dose curve at least 0.9, where 1 is the maximum). In outline:
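Chemicals were first tested in duplicate at 10 uM, and those passing a 30% inhibition threshold were rerun as concentration series topping at 20 uM. Fluorescence read-out of recombinant enzyme turnover after 1 h, relative to acetonitrile.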

Experiment [8] has as its target human CYP1A2, CYP1A2 (gene 1544) (UniProt P05177). The experiment is described as follows: NVS_ADME_hCYP1A2: NovaScreen (NVS) CYP450-related Enzyme Activity (ADME) Assay for human CYP1A2 (AID 2283102; active = hit-call score of the fitted dose curve at least 0.9, where 1 is the maximum;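 also: potency for inhibition since loss of fluorescence marks reduced CYP1A2 activity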). In a few lines:
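Enzyme activity of insect-cell-expressed human CYP1A2 measured by fluorescence 0.5 h after compound addition, relative to acetonitrile. Compounds first tested in duplicate at 10 uM, actives followed up in concentration series.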

Experiment [9] deals with Cytochrome P450 3A4 (Homo sapiens) (UniProt P08684). The experiment is described as follows: NVS_ADME_hCYP3A4: NovaScreen (NVS) CYP450-related Enzyme Activity (ADME) Assay for human CYP3A4 (AID 2283110; active = hit-call score of the fitted dose curve at least 0.9, where 1 is the maximum). In outline:
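Cell-free assay using insect-cell-expressed human CYP3A4 with a fluorogenic substrate; fluorescence intensity was read 0.33 hour after dosing. Loss of signal relative to acetonitrile vehicle indicated inhibition. Primary single-concentration screen at 10 uM, in duplicate, then concentration series.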

In experiment [10] the target is human Caspase 5 (CASP5), CASP5 (gene 838) (UniProt P51878). The experiment is described as follows: NVS_ENZ_hCASP5: NovaScreen (NVS) Enzymatic Assay for human Caspase 5 (CASP5) (AID 2283137; active = hit-call score of the fitted dose curve at least 0.9, where 1 is the maximum). In outline:
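E. coli-derived enzyme, cell-free, 2 h incubation, fluorescence intensity. 25 uM duplicate single-point; hits → concentration series to 50 uM. DMSO baseline, positive/negative controls on every plate.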

Experiment [11] addresses human Acid Phosphatase 1 (ACP1), ACP1 (gene 52) (UniProt P24666). The experiment is described as follows: NVS_ENZ_hACP1: NovaScreen (NVS) Enzymatic Assay for human Acid Phosphatase 1 (ACP1) (AID 2283136; active = hit-call score of the fitted dose curve at least 0.9, where 1 is the maximum). In outline: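 Recombinant enzyme expressed in Sf9 cells, tested cell-free; activity read by fluorescence with electrophoretic mobility shift separation of substrate and product, 1.5 h after dosing. Primary screen in duplicate at 25 uM, actives then run in concentration series; loss of signal versus DMSO.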

For experiment [12], the target named is human AKT serine/threonine Kinase 1 (AKT1), AKT1 (gene 207) (UniProt P31749). The experiment is described as follows: NVS_ENZ_hAKT1: NovaScreen (NVS) Enzymatic Assay for human AKT serine/threonine Kinase 1 (AKT1) (AID 2283138; active = hit-call score of the fitted dose curve at least 0.9, where 1 is the maximum). In a few lines: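 Recombinant AKT1, specific substrate, cell-free; 1 h; fluorescence intensity/electrophoretic mobility shift. Duplicate single-point 25 uM, then singleton CRC max 50 uM. DMSO = negative control/baseline; signal loss = inhibition.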
Sequence of human AKT serine/threonine Kinase 1 (AKT1), AKT1 (gene 207) (P31749 whole entry, looked up): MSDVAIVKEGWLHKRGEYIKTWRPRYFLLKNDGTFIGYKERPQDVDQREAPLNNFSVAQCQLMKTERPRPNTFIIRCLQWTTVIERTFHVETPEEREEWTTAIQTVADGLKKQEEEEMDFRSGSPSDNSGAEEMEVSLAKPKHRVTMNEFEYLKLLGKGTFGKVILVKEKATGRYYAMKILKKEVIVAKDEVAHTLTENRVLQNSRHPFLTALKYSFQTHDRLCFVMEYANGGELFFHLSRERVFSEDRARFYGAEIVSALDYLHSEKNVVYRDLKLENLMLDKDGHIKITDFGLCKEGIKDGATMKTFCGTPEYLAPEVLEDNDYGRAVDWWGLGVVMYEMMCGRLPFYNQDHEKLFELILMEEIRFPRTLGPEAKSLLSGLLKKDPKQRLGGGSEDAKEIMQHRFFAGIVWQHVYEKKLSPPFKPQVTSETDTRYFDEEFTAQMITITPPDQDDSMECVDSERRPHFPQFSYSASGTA

Experiment [13] concerns the target human CYP2D6, CYP2D6 (gene 1565) (UniProt P10635). The experiment is described as follows: NVS_ADME_hCYP2D6: NovaScreen (NVS) CYP450-related Enzyme Activity (ADME) Assay for human CYP2D6 (AID 2283107; active = hit-call score of the fitted dose curve at least 0.9, where 1 is the maximum). In a few lines: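 Fluorescence readout of recombinant CYP2D6 (insect-cell derived) activity after 1 h incubation with test chemical. Acetonitrile served as baseline, loss-of-signal direction. Single-concentration duplicate screening at 10 uM preceded concentration-response retesting.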

Sequence of human CYP2C9, CYP2C9 (gene 1559) (P11712 whole entry, looked up): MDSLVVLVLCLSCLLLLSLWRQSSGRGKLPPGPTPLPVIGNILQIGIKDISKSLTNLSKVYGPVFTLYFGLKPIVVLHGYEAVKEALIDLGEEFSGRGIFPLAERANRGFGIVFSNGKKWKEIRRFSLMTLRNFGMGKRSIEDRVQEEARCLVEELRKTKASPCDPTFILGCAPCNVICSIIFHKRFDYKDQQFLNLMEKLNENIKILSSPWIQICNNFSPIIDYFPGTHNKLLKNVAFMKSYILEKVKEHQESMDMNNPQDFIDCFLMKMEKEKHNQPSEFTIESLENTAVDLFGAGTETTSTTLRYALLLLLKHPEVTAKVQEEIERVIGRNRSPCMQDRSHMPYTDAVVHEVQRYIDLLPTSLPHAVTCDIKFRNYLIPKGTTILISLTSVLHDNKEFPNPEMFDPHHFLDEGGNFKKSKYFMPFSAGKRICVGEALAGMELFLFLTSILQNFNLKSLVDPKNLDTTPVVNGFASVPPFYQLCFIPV
Sequence of Cytochrome P450 3A4 (Homo sapiens) (P08684 whole entry, looked up): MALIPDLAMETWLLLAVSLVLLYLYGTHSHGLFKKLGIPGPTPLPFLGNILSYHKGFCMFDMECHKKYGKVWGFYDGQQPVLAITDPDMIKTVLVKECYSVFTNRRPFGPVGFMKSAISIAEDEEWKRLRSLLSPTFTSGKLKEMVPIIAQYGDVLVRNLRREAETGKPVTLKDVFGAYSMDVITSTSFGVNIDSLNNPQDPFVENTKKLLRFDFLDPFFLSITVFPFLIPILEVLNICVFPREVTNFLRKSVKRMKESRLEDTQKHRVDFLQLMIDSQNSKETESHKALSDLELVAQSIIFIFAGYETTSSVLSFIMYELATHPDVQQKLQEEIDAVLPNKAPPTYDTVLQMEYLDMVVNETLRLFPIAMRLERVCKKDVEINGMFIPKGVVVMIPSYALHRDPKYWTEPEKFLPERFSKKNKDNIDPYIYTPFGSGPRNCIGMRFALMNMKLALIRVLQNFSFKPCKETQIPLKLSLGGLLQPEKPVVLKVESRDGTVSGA
Sequence of human Acid Phosphatase 1 (ACP1), ACP1 (gene 52) (P24666 whole entry, looked up): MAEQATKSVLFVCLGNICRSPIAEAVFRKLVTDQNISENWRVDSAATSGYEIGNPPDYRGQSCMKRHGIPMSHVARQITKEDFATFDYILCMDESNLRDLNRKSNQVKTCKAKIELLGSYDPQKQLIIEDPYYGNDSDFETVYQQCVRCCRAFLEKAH
Sequence of human CYP1A1, CYP1A1 (gene 1543) (P04798 whole entry, looked up): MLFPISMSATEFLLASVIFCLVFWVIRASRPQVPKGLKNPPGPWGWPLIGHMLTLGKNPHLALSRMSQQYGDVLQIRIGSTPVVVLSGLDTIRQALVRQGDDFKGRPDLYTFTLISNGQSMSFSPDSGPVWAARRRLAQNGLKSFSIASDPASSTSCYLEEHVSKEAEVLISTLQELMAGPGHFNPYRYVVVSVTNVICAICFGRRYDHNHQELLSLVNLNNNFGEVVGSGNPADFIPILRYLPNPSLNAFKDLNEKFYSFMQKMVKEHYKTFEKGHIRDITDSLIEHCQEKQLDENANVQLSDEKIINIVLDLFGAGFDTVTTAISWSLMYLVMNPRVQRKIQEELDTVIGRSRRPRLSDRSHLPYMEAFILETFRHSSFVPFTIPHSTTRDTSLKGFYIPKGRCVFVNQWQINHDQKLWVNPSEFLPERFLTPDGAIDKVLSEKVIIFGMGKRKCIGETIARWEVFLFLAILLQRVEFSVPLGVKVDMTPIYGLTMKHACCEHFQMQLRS
Sequence of human Caspase 5 (CASP5), CASP5 (gene 838) (P51878 whole entry, looked up): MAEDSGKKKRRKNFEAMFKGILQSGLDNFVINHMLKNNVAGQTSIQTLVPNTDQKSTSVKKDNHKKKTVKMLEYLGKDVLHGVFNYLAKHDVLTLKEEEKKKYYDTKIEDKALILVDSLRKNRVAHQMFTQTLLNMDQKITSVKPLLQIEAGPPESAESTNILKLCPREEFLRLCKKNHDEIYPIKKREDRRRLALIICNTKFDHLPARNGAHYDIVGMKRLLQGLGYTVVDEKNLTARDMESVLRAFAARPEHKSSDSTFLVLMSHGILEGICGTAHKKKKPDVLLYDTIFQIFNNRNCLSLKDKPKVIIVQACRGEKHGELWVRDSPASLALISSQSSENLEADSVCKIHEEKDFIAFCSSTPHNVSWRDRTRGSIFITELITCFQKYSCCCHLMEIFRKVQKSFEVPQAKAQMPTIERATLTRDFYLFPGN
Sequence of human CYP1A2, CYP1A2 (gene 1544) (P05177 whole entry, looked up): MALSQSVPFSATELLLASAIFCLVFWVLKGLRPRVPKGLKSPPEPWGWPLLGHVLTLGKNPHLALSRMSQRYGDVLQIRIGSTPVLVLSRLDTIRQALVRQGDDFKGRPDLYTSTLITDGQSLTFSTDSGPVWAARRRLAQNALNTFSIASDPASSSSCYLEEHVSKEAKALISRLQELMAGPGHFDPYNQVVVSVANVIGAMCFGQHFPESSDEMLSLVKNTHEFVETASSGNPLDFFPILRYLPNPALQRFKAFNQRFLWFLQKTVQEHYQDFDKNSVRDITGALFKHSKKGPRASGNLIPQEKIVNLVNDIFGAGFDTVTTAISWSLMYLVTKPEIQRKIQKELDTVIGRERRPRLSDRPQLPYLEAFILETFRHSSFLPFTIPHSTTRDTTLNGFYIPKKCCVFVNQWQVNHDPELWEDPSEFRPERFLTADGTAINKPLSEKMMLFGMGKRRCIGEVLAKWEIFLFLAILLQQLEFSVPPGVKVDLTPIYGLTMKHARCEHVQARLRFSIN
Sequence of human CYP2D6, CYP2D6 (gene 1565) (P10635 whole entry, looked up): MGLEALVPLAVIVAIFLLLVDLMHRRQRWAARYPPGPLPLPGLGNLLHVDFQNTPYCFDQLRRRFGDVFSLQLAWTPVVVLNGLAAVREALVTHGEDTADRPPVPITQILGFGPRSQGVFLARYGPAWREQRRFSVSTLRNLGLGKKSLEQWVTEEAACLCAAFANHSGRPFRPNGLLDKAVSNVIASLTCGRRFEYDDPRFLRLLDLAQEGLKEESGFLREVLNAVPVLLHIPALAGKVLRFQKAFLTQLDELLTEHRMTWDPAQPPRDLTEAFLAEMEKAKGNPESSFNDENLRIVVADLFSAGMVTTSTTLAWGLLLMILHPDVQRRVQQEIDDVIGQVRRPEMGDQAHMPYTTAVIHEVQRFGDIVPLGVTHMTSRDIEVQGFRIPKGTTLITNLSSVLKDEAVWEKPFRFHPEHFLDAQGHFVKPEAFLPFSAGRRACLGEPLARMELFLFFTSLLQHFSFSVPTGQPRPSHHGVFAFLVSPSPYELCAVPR

Take `O=C1OC(=O)C2C3C=CC(C3)C12` (configuration not stated): the result in experiment [1], in experiment [2], in experiment [3] and in experiment [4] was inactive.
One may read the AC50 as the midpoint of the concentration-response curve, whichever way the signal moves. Turning to `O=C(NS(=O)(=O)/C=C/c1ccccc1)c1ccc(F)cc1Cl`, the result in experiment [1], in experiment [2] and in experiment [4] was inactive. The AC50 is 8.5 µM (active) in experiment [3] and 6.85 µM (active) in experiment [5].
As for `COc1ccc(-n2nc(C(F)F)cc2-c2ccc(S(C)=O)cc2)cc1` (configuration not stated), the result in experiment [1], in [3] and in experiment [4] was inactive. Besides, the half-maximal activity concentration (AC50) is 2.09 µM (active) in [2] and 0.967 µM (active) in [6].
As for `CC(C)=CCC/C(C)=C\CO`, the result in experiment [1], in [2], in experiment [3] and in [4] was inactive.
Consider `Oc1ccc2c(c1)-c1ccccc1C2`, for which the result in [1], in experiment [2], in experiment [3] and in experiment [9] was inactive. The concentration at half-maximal activity (AC50) was 20 µM (active) in experiment [4]; 6.18 µM (active) in experiment [7]; 0.691 µM (active) in [8]; 3.72 µM (active) in [5]; 5.99 µM (active) in [6]; 36.1 µM (active) in experiment [10].
On to `O=C(O)c1cc(N=Nc2ccc(S(=O)(=O)Nc3ccccn3)cc2)ccc1O`, for which the result in [1], in [2], in experiment [3], in experiment [4], in [7] and in experiment [11] was inactive. Besides, the call in experiment [12] was inactive.
`O=C(O)c1cccc(Oc2ccccc2)c1`: the result in experiment [1], in experiment [2], in experiment [3], in experiment [4] and in [12] was inactive.
With `Cc1ccc(S(=O)(=O)O)cc1C`, the result in experiment [1], in experiment [2], in experiment [3] and in experiment [4] was inactive.
With `CC(C)c1cccc(C(C)C)c1N1C(=O)c2ccc(O)cc2C1=O`, the outcome in experiment [1], in [2], in [13], in experiment [11] and in experiment [12] was inactive. Besides, the half-maximal activity concentration (AC50) in experiment [3] is 20 µM (active); in experiment [4], 19.3 µM (active); in [5], 4.78 µM (active); in [9], 13.6 µM (active); in experiment [6], 5.11 µM (active).
For `CCCCCCCCO`, the result in experiment [1], in experiment [2], in [3] and in experiment [4] was inactive.
For `CC(O)CN(CCN(CC(C)O)CC(C)O)CC(C)O` (configuration not stated), the outcome in [1], in experiment [2], in experiment [3] and in experiment [4] was inactive.
For `Cn1c(=O)cc(Oc2ccc(F)cc2F)c2cnc(NCC(C)(C)O)nc21`, the result in experiment [1], in experiment [3], in experiment [4] and in experiment [9] was inactive. Moreover, the AC50 in experiment [2] is 1.09 µM (active).
